Assay results as given in publication PMC7826789 (International Journal of Molecular Sciences, 2021).

Test system: FLT1

Kinases covered, FLT1:
O=C(Nc1ccccc1)Nc1cccc(Oc2ccc3nccn3n2)c1 [TPKI-39]
CCn1cc(-c2ccnc3[nH]c(-c4cccc(CN(C)C)c4)cc23)c(-c2ccc(NC(=O)N(C)C)cc2)n1 [GSK1070916]
CCS(=O)(=O)c1ccc(OC)c(Nc2ncc(-c3cccc(OC)c3)o2)c1 [GW580509X]
CCS(=O)(=O)c1ccc(OC)c(Nc2ncc(-c3cccc(F)c3)o2)c1 [GW621970X]

Test system: GAK

Kinases covered, GAK:
COc1cc2ncnc(Nc3ccc(F)c(Cl)c3)c2cc1O[C@H]1CC[C@H](N)CC1 [BIBW3133BS]
COc1cc(Nc2ccnc3ccc(Br)cc23)cc(OC)c1OC [CA93.0]
CCCc1cc(N2CCCN(C)CC2)nc2sc3c(N)ncnc3c12 [BI00604564]
O=C(O)/C=C/C(=O)O.OCCCNc1nccc(-c2c(-c3ccc(F)cc3)nn3cc(C(F)(F)F)ccc23)n1 [GW569293E]
C#Cc1cccc(Nc2ncnc3cc(OC)c(OC4CCN(C)CC4)cc23)c1 [BI00007366]

Test system: GSK3A

Kinases covered, GSK3A:
O=C(Nc1n[nH]c2nc(-c3nccs3)c(Br)cc12)C1CCCC1 [SB-742609]
COc1ccc(CSc2nnc(-c3ccc4ncsc4c3)o2)cc1C(F)(F)F [TPKI-91]
COc1cccc(-n2ncc3c(N/N=C/c4ccncc4)ncnc32)c1 [GW784752X]
CCC(NN(C)C)=C1C(=O)Nc2ccc(C(C)=O)cc21 [BI00036838]

Test system: GSK3B

Kinases covered, GSK3B:
COc1ccc2c(-c3ccnc(Nc4cccc(OC(F)(F)F)c4)n3)cnn2n1 [GW810372X]
COc1cc(C=NNc2ncnc3c2cnn3-c2ccccc2)ccc1O [GW513184X]
Cc1nnc(-c2ccc3occ(-c4ccc(S(C)=O)cc4)c3c2)[nH]1 (stereo not drawn) [TPKI-85]
O=C(Nc1n[nH]c2nc(-c3ccc(O)cc3)c(Br)cc12)C1CC1 [SB-725317]
COc1ccc(CSc2nnc(-c3ccc4ncsc4c3)o2)cc1C(F)(F)F [TPKI-91]
CCC(NN(C)C)=C1C(=O)Nc2ccc(C(C)=O)cc21 [BI00036838]

Test system: IGF1R

Kinases covered, IGF1R:
CNC(=O)c1c(F)cccc1Nc1nc(Nc2cc3c(cc2OC)CCN3C(=O)CN(C)C)nc2[nH]ccc12 [GSK1838705]
CN(C)C/C=C/C(=O)Nc1ccc(C(=O)Nc2cccc(Nc3ncc(Cl)c(-c4c[nH]c5ccccc45)n3)c2)cc1 [THZ1]
CCc1cc(Nc2nccc(-c3c(-c4ccc(OC)c(C(=O)Nc5c(F)cccc5F)c4)nc4ccccn34)n2)c(OC)cc1N1CCC(N2CCN(S(C)(=O)=O)CC2)CC1 [GSK1904529]
COc1cc(N2CCN(C(C)C)CC2)ccc1Nc1nc(Nc2ccc(F)cc2C(=O)NC[C@@H](O)CO)c2cc[nH]c2n1 [GSK1392956A]
COc1cc(C)c(N(C)C(=O)CN(C)C)cc1Nc1nc(Nc2cccc(F)c2C(N)=O)c2cc[nH]c2n1 [GSK2219385]
